Reference: PubChem BioAssay AID488975 (Johns Hopkins Ion Channel Center, 2010)
The campaign covered roughly 310,000 compounds. About 2,600 (0.84%) were called active.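 Rule for the calls: active = B-score over 3 SD under the library average, and starting fluorescence ratio not unusually high; inactive = the rest.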 Shown is part of a subset that was picked to be rich in actives.

These molecules were tested against High affinity choline transporter 1 (Homo sapiens) (UniProt Q9GZV3) (assay: inhibits the human high affinity choline transporter (AID 488975;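 for B-score: choline stimulus applied at its EC90 after an EC20 pre-addition; B-score computed on integrated fluorescence ratio after choline addition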)). Conditions: CHT-expressing cells, membrane potential dye, choline response, at 10 µM; active compounds read low.
Sequence of High affinity choline transporter 1 (Homo sapiens) (Q9GZV3 whole entry, looked up): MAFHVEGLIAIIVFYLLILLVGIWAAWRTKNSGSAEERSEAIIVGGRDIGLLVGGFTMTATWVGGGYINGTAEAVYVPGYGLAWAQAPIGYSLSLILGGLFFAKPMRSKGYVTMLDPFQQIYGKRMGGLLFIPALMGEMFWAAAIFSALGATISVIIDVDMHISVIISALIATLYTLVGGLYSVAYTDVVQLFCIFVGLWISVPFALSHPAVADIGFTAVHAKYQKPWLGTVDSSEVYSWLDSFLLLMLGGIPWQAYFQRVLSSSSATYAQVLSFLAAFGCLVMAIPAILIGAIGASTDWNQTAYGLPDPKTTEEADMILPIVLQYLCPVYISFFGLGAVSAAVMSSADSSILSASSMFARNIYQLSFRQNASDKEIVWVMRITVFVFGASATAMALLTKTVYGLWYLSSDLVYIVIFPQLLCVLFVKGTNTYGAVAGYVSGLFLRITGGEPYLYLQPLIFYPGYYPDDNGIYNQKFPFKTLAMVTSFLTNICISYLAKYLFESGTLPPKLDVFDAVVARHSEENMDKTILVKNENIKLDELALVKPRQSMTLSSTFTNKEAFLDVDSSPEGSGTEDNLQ
C[N+]1(C)CCOC(O)(c2ccc(-c3ccc(C4(O)C[N+](C)(C)CCO4)cc3)cc2)C1 (stereo not given) was tested, and the B-score was -5.22 (active).
COc1ccccc1N1CCN(C(CNC(=O)Oc2ccccc2)c2cccnc2)CC1 (stereo not given) was tested, and the B-score was -6.58 (active).
COC(=O)C1=C(c2ccccc2)C[C@@H]2CC[C@H]1N2C(=O)NCc1ccco1 was tested, and the B-score was “inactive”.
For COc1ccc(CNCCc2c[nH]c3ccccc23)cc1OC, the B-score was “inactive”.
For C/C(=N/O)c1ccc2ccc3ccccc3c2c1, the B-score was “inactive”.
For COc1ccc2c(c1)[C@]13CCCCC1C(C2)N(C)CC3 (stereo not given in full), the B-score was “inactive”.
COC(=O)C1=C(c2cc3ccccc3s2)C[C@@H]2CC[C@H]1N2C(=O)NC(C)C was tested, and the B-score was “inactive”.
For O=C(N/N=C/c1c(O)n(C2CC2)c(=S)[nH]c1=O)c1ccccc1, the B-score was “inactive”.
In the case of Cc1nc2ccccn2c1P(=S)(N1CCCCC1)N1CCCCC1, the B-score was -6.55 (active).
With CC[C@H]1CC2CN3CCc4c([nH]c5ccccc45)C(C(=O)OC)(C2)C13 (stereo not given in full) the B-score was “inactive”.
In the case of O=C(NCC(c1cccnc1)N1CCN(c2ccccc2)CC1)Oc1ccccc1 (stereo not given), the B-score was “inactive”.
COC(=O)C1=C(c2cc3ccccc3s2)C[C@@H]2CC[C@H]1N2C(=O)NCc1cccc2ccccc12 was tested, and the B-score was “inactive”.
COc1ccc(N2C(=O)/C(=C/c3ccco3)C(=O)NC2=S)cc1 was tested, and the B-score was “inactive”.
For C=CCN1C(=O)NC(=O)/C(=C/c2ccc(OCC(=O)Nc3ccc(C)cc3)cc2)C1=O, the B-score was “inactive”.
In the case of COC(=O)C(c1ccccc1)N1CCCCCC1 (stereo not given), the B-score was “inactive”.
